# Source: PubChem BioAssay (National Center for Advancing Translational Sciences (NCATS))
# HP1b binding inh – HP1-beta chromodomain-methylated histone interaction inhibition. P83916. AlphaScreen HP1-beta / biotin-H3K9me3 peptide binding. Potency, µM (doses to about 114 µM), without a hit: at the top dose activity change, negative = inhibition, most hits filed as inhibitors. actives 0.56% (n = 390,000). AID 540317; note: nearly all actives have a fitted effect of over 70% in size
# Target sequence (P83916 whole entry, looked up): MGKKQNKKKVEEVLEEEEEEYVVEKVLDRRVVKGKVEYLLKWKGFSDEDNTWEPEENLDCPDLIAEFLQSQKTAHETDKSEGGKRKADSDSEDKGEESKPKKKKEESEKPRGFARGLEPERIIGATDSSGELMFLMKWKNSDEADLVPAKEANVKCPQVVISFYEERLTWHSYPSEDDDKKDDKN
#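 Compound inhibition of the preformed complex between 50 nM HP1-beta and 50 nM biotinylated H3K9me3 peptide was read by AlphaScreen. Buffer was PBS pH 7.4 with 0.01% Tween-20. Incubations ran 30 min at room temperature, with 10 ug/mL donor/acceptor beads.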
# Sfp PPTase inh – inhibitors of Bacillus subtilis Sfp phosphopantetheinyl transferase | Biochemical Sfp PPTase activity, qHTS | Potency, µM, inactives show largest response in the series, negative = inhibition, usual class: inhibitors | Q9F4F7 | actives 3.5% (n = 310,000);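 note: the enzyme is Sfp with the accession as filed and its product quenches rhodamine fluorescence; 0% = enzyme reaction without inhibitor and -100% = no enzyme wells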
#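 Compounds were incubated with enzyme (final 15 nM) for 15 min at room temperature before substrate addition started the reaction. Fluorescence at 525 nm excitation, 598 nm emission was recorded immediately and after 30 minutes.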
# JMJD2A Tudor inh – blocks the human JMJD2A Tudor domain; AlphaScreen JMJD2A-Tudor / H3K4me3 peptide binding; O75164; Potency, µM (titrated, usually from 114 µM), for the others: top-dose activity change, negative = inhibition, most hits filed as inhibitors; actives 4.4% (n = 390,000); note: % is set by controls: 0 for no effect and ±100 for the full control effect; nearly all actives have a fitted effect of over 50% in size
# G9a inh – inhibitors of human histone lysine methyltransferase G9a. actives 8.8% (n = 350,000). Q96KQ7. G9a H3K9 monomethylation, AlphaScreen, 2 h. Potency, µM (doses to about 102 µM), inactives show top-dose activity, negative = inhibition, actives largely listed as inhibitors. AID 504332; note: % is set by controls: 0 for no effect and ±100 for the full control effect; nearly all actives have a fitted effect of over 75% in size
# Target sequence (Q96KQ7 913-1193 limits assumed): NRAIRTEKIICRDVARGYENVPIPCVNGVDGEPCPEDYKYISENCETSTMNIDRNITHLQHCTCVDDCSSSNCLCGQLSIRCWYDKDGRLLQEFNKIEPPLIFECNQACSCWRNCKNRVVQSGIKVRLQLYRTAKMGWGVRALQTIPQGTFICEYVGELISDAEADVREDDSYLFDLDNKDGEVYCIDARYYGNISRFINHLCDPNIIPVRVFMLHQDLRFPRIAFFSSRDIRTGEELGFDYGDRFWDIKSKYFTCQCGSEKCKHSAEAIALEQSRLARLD
#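 AlphaScreen detection with an anti-monomethyl H3K9 antibody quantified product after a 2 h room-temperature reaction containing 500 nM biotinylated H3K9 peptide, 20 µM SAM and 20 nM enzyme, which had been preincubated 15 min with compound.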
# ALOX12 inh – ALOX12 (human) lipoxygenase inhibition; purified 12hLO, xylenol orange hydroperoxide absorbance; Potency, µM (doses to about 108 µM), inactives show at the top dose activity change, negative = inhibition, hits mostly inhibitors; actives 1.1% (n = 580,000); note: % is set by controls: 0 for no effect and ±100 for the full control effect
#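 Purified human 12hLO at 150 nM in 25 mM Hepes, 0.01% Triton X-100, pH 7.0, preincubated 15 min at room temperature with compound. Reaction started with 40 uM arachidonic acid, 30 min at room temperature. Hydroperoxide measured by Fe-xylenol orange, 573/405 nm absorbance ratio.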
# BAZ2B block – BAZ2B (human) inhibition | AlphaScreen BAZ2B-H3K14Ac peptide displacement | Potency, µM (highest dose often 114 µM), for inactives: at the highest dose activity change, negative = inhibition, usual class: inhibitors | actives 4.4% (n = 360,000); note: % is set by controls: 0 for no effect and ±100 for the full control effect; nearly all actives have a fitted effect of over 60% in size
#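 Compounds, titrated to a top concentration of 110 uM, were incubated 30 min at room temperature with preformed BAZ2B/acetyl-K14 H3 peptide complex (50 nM each). Proximity signal was measured by AlphaScreen after 20 min with beads.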
# * hit, by the source's call; ? = inconclusive; nt = no result given; [ ] = remark or other dose. Rows were chosen to be rich in hits. Some 8.7% of all compounds tested hit in one or more screens of this group. Calls come from the whole dose curve; as a rule, active = well fitted curve in the direction sought with a large enough effect; inconclusive = small, poorly fitted or top-dose-only effect, or another doubt; inactive = no such curve, though single readings can be large; an effect the other way counts as inactive or inconclusive. Potency is the fitted concentration of half-maximal effect.
SMILES,HP1b binding inh,Sfp PPTase inh,JMJD2A Tudor inh,G9a inh,ALOX12 inh,BAZ2B block
Cc1sc(NC(=O)CCC(=O)O)c(C(N)=O)c1-c1ccccc1,?,35µM*,?,10µM*,?,-1%
CCOC(=O)c1c(NC(=O)CSc2ncn[nH]2)sc(C(=O)NC)c1C,32%,4%,-23%,nt,-20%,-5%
O=C(CN1C(=O)NC(c2ccc(Cl)cc2)C2=C1COC2=O)Nc1ccc(C(F)(F)F)cc1 (configuration not stated),nt,nt,nt,nt,8.9µM*,nt
Oc1c(C=NCc2ccc(F)cc2)[nH]c2ccc(Br)c(Cl)c12,nt,-17%,nt,?,13µM*,?
CC(C)(C)c1ccc(CS(=O)Cc2ccc(Cl)cc2)cc1 (configuration not stated),nt,nt,nt,nt,-21%,nt
CN1C(=O)N(Cc2coc(-c3cccs3)n2)C(=O)C12CCCCC2,nt,nt,nt,nt,20%,nt
CCOC(=O)C1CCN(S(=O)(=O)c2ccc3c(c2)CC(=O)N3C)CC1,-11%,-8%,?,45µM*,45µM*,-13%
CN(C)/C=C/C(=O)/C=C/c1cn(-c2ncc(C(F)(F)F)cc2Cl)c2ccccc12,-6%,-3%,-26%,10µM*,27%,-11%
Nc1cc(S(=O)(=O)O)cc([N+](=O)[O-])c1O,35µM*,79µM*,35µM*,45µM*,-4%,?
COc1ccc(-c2nnc(C[C@@H]3C[C@@H](C(C)C)[C@H](CO)C=C3C)o2)cc1,nt,nt,nt,nt,10%[176 µM],nt
Cc1cccc(Nc2nc(N)c([N+](=O)[O-])c(N3CCC(C)CC3)n2)c1,?,1%,32µM*,50µM*,-14%,?
CCCC(c1nnnn1C(C)(C)C)N1CCN(Cc2ccccc2OC)CC1 (configuration not stated),32%,56µM*,-2%,-28%[12.7 µM],?,?
Cc1cccc(C)c1NC(=O)CN(C)C(=O)CSCc1c(C)noc1C,15%,nt,-1%,2%[12.7 µM],7%,5%
CC12CCC(C(=O)NCCCn3ccnc3)(OC1=O)C2(C)C (configuration not stated),-4%,4%,-26%[11.4 µM],16µM*,-8%,-2%
O=C(O)c1cc(NCc2c(F)cccc2Cl)ccc1N1CCOCC1,9%,-4%,-2%,13µM*,1%,9%
COc1ccc(C2=CC(c3ccc(C)cc3)n3nnnc3N2)cc1 (configuration not stated),109%,?,-1%,?,nt,-8%
O=C(O)CSc1cc(NS(=O)(=O)c2ccc(Cl)cc2)c2ccccc2c1O,20µM*,10µM*,25µM*,4µM*,2.8µM*,50µM*
CN(CC(=O)Nc1cccc(F)c1)C(=O)c1ccc2c(c1)CC(c1ccccc1)OC2=O (configuration not stated),-2%,nt,?,14µM*,-24%,?
Cc1cc2c(c(=O)n1CCN(C)C)C(c1ccc(Cl)cc1Cl)C(C#N)=C(N)O2 (configuration not stated),nt,nt,nt,nt,56µM*,nt
COc1cc(/C=C(\C#N)C(=O)NCCc2ccccc2)cc(OC)c1O,4%,-2%,-15%,32µM*,-16%,-8%
CC(Sc1nnc(N2CCOCC2)n1-c1cccc(F)c1)c1nnc(-c2cccs2)o1 (configuration not stated),nt,nt,nt,nt,2%,nt
CCN1CCN(C(c2ccc(F)cc2)c2nnnn2Cc2ccc3c(c2)OCO3)CC1 (configuration not stated),16%,10%,-10%,nt,3%,-10%
O=C(CN1C(=O)NC2(CCCC2)C1=O)c1ccc(Cl)s1,8%,nt,-8%,79µM*,?,-2%
Cc1ccc(S(=O)(=O)N2CCC(C(=O)OCc3c(C)noc3C)CC2)cc1C,29%,nt,-4%,40µM*,-6%,6%
O=C(CSc1nc2ccc(Cl)cc2[nH]1)Nc1ccc(S(=O)(=O)N2CCCCC2)cc1,nt,nt,nt,nt,-26%,nt
